Assay outcomes deposited in PubChem BioAssay by National Center for Advancing Translational Sciences (NCATS).
JMJD2A Tudor inh = blocks the human JMJD2A Tudor domain | Potency, µM (doses to about 114 µM), inactives show at the highest dose activity change, negative = inhibition, actives largely listed as inhibitors | AID 504339 | O75164 | AlphaScreen JMJD2A-Tudor / H3K4me3 peptide binding | hit rate 4.4% among 390,000; note: % is set by controls: 0 for no effect and ±100 for the full control effect; nearly all actives have a fitted effect of over 50% in size
G9a inh = blocks human histone lysine methyltransferase G9a; Q96KQ7; G9a H3K9 monomethylation, AlphaScreen, 2 h; Potency, µM (series often up to 102 µM), for the others: at the top dose activity, negative = inhibition, most hits filed as inhibitors; hit rate 8.8% among 350,000; note: % is set by controls: 0 for no effect and ±100 for the full control effect; nearly all actives have a fitted effect of over 75% in size
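G9a (20 nM) was preincubated 15 min with compound, then reacted 2 h at room temperature with 500 nM biotin-H3K9 peptide and 20 µM SAM. Monomethyl-H3K9 detected by AlphaScreen using anti-H3K9me1 antibody.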
HP1b binding inh = blocks HP1-beta chromodomain binding to methylated histone tails. AlphaScreen HP1-beta / biotin-H3K9me3 peptide binding. hit rate 0.56% among 390,000. Potency, µM (titrated, usually from 114 µM), for inactives: top-dose activity change, negative = inhibition, usual class: inhibitors; note: nearly all actives have a fitted effect of over 70% in size
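Compound inhibition of the preformed complex between 50 nM HP1-beta and 50 nM biotinylated H3K9me3 peptide was read by AlphaScreen. Buffer was PBS pH 7.4 with 0.01% Tween-20. Incubations ran 30 min at room temperature, with 10 ug/mL donor/acceptor beads.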
BAZ2B inh = BAZ2B (human) inhibition; hit rate 4.4% among 360,000; Q9UIF8; Potency, µM (series often up to 114 µM), inactives show at the highest dose activity change, negative = inhibition, actives largely listed as inhibitors; AlphaScreen BAZ2B-H3K14Ac peptide displacement; AID 504333; note: % is set by controls: 0 for no effect and ±100 for the full control effect; nearly all actives have a fitted effect of over 60% in size
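Complex of BAZ2B and biotin-H3K14Ac (50 nM apiece) forms over 30 min at RT, then faces library compounds up to 110 uM for another 30 min; AlphaScreen beads added, 20 min dark incubation, luminescence read.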
Sfp PPTase inh = blocks B. subtilis Sfp PPTase activity. Q9F4F7. Biochemical Sfp PPTase activity, qHTS. Potency, µM, without a hit: largest response in the series, negative = inhibition, actives largely listed as inhibitors. hit rate 3.5% among 310,000;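 note: the enzyme is Sfp with the accession as filed and its product quenches rhodamine fluorescence; 0% = enzyme reaction without inhibitor and -100% = no enzyme wells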
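Step 1, compound plus 15 nM Sfp-PPTase, 15 min, room temperature. Step 2, add rhodamine-CoA (5 uM) and BHQ-2-YbbR (12.5 uM). Step 3, read 525/598 nm fluorescence at 0 and 30 min.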
L3MBTL1 block = inhibitors of human L3MBTL1 | hit rate 0.66% among 230,000 | AlphaScreen L3MBTL1–H3K9me1 peptide binding | Potency, µM (doses to about 57.1 µM), inactives show top-dose activity, negative = inhibition, hits mostly inhibitors | Q9Y468; note: % is set by controls: 0 for no effect and ±100 for the full control effect; nearly all actives have a fitted effect of over 60% in size
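L3MBTL1 (50 nM) pre-complexed 30 min with biotinylated H3(1-15)K9me1 peptide (75 nM), then compounds added for 30 min at room temperature; AlphaScreen streptavidin donor/nickel chelate acceptor beads (10 ug/mL final) read after 30 min dark incubation.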
* hit, by the source's call; ! = not active in a repeat; [ ] = remark or other dose. A selection: hits, their analogues and other compounds. The true share with any hit is near 12%. Calls come from the whole dose curve; as a rule, active = well fitted curve in the direction sought with a large enough effect; inconclusive = small, poorly fitted or top-dose-only effect, or another doubt; inactive = no such curve, though single readings can be large; an effect the other way counts as inactive or inconclusive. Potency is the fitted concentration of half-maximal effect.

For CCCCC/C=C\C/C=C\C/C=C\C/C=C\CCCC(=O)NCCCC(=O)O the results were G9a inh -5%[59 µM] and Sfp PPTase inh inconclusive.
For S=C1Nc2ccccc2Sc2ccccc21 the results were JMJD2A Tudor inh -16%, G9a inh 10µM*, HP1b binding inh inconclusive, BAZ2B inh inconclusive, Sfp PPTase inh inconclusive and L3MBTL1 block -13%.
`CN1C(=O)/C(=C/c2ccc(N3CCCCCC3)o2)C(=O)NC1=S` gave JMJD2A Tudor inh -27%, G9a inh inconclusive, HP1b binding inh -13%, BAZ2B inh inconclusive, Sfp PPTase inh 50µM* and L3MBTL1 block -8%.
For COc1cccc(N2C(=O)NC(=O)/C(=C/c3ccc4c5c(cccc35)CC4)C2=O)c1 the results were G9a inh 10µM*, BAZ2B inh 50µM*, Sfp PPTase inh 56µM* and L3MBTL1 block -12%.
Screening CCOC(=O)CCCc1cc[c]([Sb](=[O])([OH])[OH])cc1 returned JMJD2A Tudor inh 0.71µM* and HP1b binding inh 1.3µM*.
`Cn1cnc(CCN)c1` gave JMJD2A Tudor inh 14µM*, G9a inh 7.9µM*! and HP1b binding inh 17%.
CC1(C)Cc2c(sc3c2C(=O)NC(c2cccnc2)N3)CO1 (stereo not drawn) was read as JMJD2A Tudor inh -19%, G9a inh inconclusive, HP1b binding inh 29%, BAZ2B inh 6%, Sfp PPTase inh 40µM* and L3MBTL1 block 7%.
Screening CN(C)c1cccc2c(C#N)ccc(N(C)C)c12 returned JMJD2A Tudor inh inconclusive, G9a inh 45µM*, HP1b binding inh inconclusive, BAZ2B inh -19%, Sfp PPTase inh 2% and L3MBTL1 block -18%.
`COC(=O)[C@H]1C[C@H]2CC[C@H](O)C[C@H]2N1CC1CC1` gave Sfp PPTase inh 12%.
`COc1ccnc(N=CNOCc2ccc(C)cc2)c1C#N` gave JMJD2A Tudor inh -5%[57.1 µM], G9a inh 3%, HP1b binding inh 47%, BAZ2B inh -2% and Sfp PPTase inh 11%.
Screening COc1ccc(/C=N\N=C(N)N)cc1 returned JMJD2A Tudor inh -5%[11.4 µM], G9a inh -7%, HP1b binding inh 24%, BAZ2B inh -1% and Sfp PPTase inh 13%.
For CCCC1=Nc2cc(C(=O)NCCc3ccc(OC)cc3OC)ccc2Sc2ccccc21 the results were JMJD2A Tudor inh -27%, G9a inh -46%[59 µM], HP1b binding inh 6% and BAZ2B inh 79µM*.
For Cc1cc(C)c(-n2c(O)c(C=NCCN3CCOCC3)c(=O)[nH]c2=O)c(C)c1 the results were JMJD2A Tudor inh 2%, G9a inh -5%, HP1b binding inh 57%, BAZ2B inh -2%, Sfp PPTase inh 18% and L3MBTL1 block 1%.
`O=c1c(/C=N/N2CCOCC2)c(O)n(-c2ccccc2)c(=S)n1-c1ccccc1` gave JMJD2A Tudor inh -12%, G9a inh 50µM*, HP1b binding inh 11%, BAZ2B inh inconclusive, Sfp PPTase inh -23% and L3MBTL1 block 3%.
`Cc1ccc(S(=O)(=O)NC(Cc2cnc[nH]2)C(=O)O)cc1` (stereo not drawn) gave JMJD2A Tudor inh 13µM*, G9a inh inconclusive, HP1b binding inh 12%, BAZ2B inh -25%, Sfp PPTase inh -6% and L3MBTL1 block 4%.
Nc1nonc1-n1nnc(C(=O)N/N=C/c2ccc3c(c2)OCO3)c1CSc1ccccc1 was read as JMJD2A Tudor inh 1%, G9a inh 41%, HP1b binding inh 52%, BAZ2B inh -6%[57.1 µM] and Sfp PPTase inh 5%.
For CN1C(=O)C(=Cc2cn(CC(=O)N3CCCC3)c3ccccc23)C(=O)N(C)C1=O the results were JMJD2A Tudor inh -16%, G9a inh 28µM*, HP1b binding inh 5%, BAZ2B inh -21% and Sfp PPTase inh 7%.
